Assay [1] is described as follows: Nuclear factor erythroid 2-related factor 2/antioxidant responsive element (Nrf2/ARE) small molecule agonists: qHTS cell viability counter screen in human keratinocytes (AID 1919968; active means well fitted curve in the direction sought with a large enough effect in the repeat runs; an effect the other way counts as inactive or inconclusive; further: nearly all actives have a fitted effect of over 55% in size). The method in brief:
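Seed 1,500 KeratinoSens cells per well, then incubate 5 h at 37 C/5% CO2. Add compounds in DMSO and incubate 23 h. Add CellTiter-Fluor, wait 1 h and read fluorescence.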
In general terms: In qHTS, concentration-response curves come from the screen itself.

Assay [2] is described as follows: Nuclear factor erythroid 2-related factor 2/antioxidant responsive element (Nrf2/ARE) small molecule agonists: luciferase reporter gene qHTS assay in human keratinocytes (AID 1919969; further: nearly all actives have a fitted effect of over 35% in size; further: potency means the concentration at half of the fitted maximal effect). (In general: Reporter assays use an easily measured gene product as a stand-in for the process of interest.)
For assay [3], the target named is Gonadotropin-releasing hormone receptor (Homo sapiens) (UniProt P30968). The assay is described as follows: Human gonadotropin-releasing hormone receptor (GnRHR) small molecule agonists, calcium flux assay in GnRHR-HEK293 cells (AID 1920063). Further: nearly all actives have a fitted effect of over 35% in size. Further: potency means the concentration at half of the fitted maximal effect. Summed up: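 Cells: HEK293 stably expressing human GnRHR. Steps: overnight (18 h) culture, 1 h calcium dye loading at 37 C, compound addition, kinetic fluorescence read at 480/540 nm. Each compound tested at 15 concentrations in triplicate.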
(In general: Calcium flux is commonly read through the fluorescence of an indicator in the cells.)

Assay [4] has as its target KiSS-1 receptor (Homo sapiens) (UniProt Q969F8). Kind of assay: Human kisspeptin (KISS1R) small molecule agonists, calcium flux assay in KISS1R-HEK293 cells (AID 1920064; active means well fitted curve in the direction sought with a large enough effect in the repeat runs; an effect the other way counts as inactive or inconclusive). Summed up: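 Cells plated and incubated 18 h; dye added, 1 h at 37 C; compounds in DMSO pinned in; signal read at 480/540 nm every second for 3 min. Each compound tested at 15 concentrations in triplicate.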

The nature of assay [5]: G protein-coupled receptor (GPCR) small molecule agonists, calcium flux assay: HEK293 wild type cell line counter screen (AID 1920065). Summed up: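 Counter-screen of the Tox21 10K library for non-specific calcium release: dye-loaded cells received compounds in DMSO and were monitored by kinetic fluorescence (480/540 nm, 3 min). Fifteen concentrations, run in triplicate.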

Assay [6] is described as follows: p53 small molecule agonists, cell-based qHTS assay with human liver microsomes (AID 1963577).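 Further: p53 response element beta-lactamase reporter cells with liver microsomes plus NADPH.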 The method in brief: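 Metabolically competent format: test substances, human liver microsomes and NADPH (both 0.5 mg/mL final) incubated with p53RE-bla cells 16 h at 37 C. Beta-lactamase reporter signal then quantified by fluorescence.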
Assay [7] is described as follows: p53 small molecule agonists, cell-based qHTS assay with rat liver microsomes (AID 1963578). Summed up:
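Each plate received p53RE-bla cells, then compound, then rat liver microsomes and NADPH (both 0.5 mg/mL final). Plates were held 16 h at 37 C, and beta-lactamase activity was detected with LiveBLAzer over 2 h.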

The nature of assay [8]: p53 small molecule agonists, cell-based qHTS assay with human liver microsomes: qHTS cell viability counter screen (AID 1963579). Further: nearly all actives have a fitted effect of over 45% in size. The method in brief: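 Tox21 library compounds, delivered from DMSO stocks, were tested on p53RE-bla cells together with 0.5 mg/mL human liver microsomes and 0.5 mg/mL NADPH (final) over 16 h at 37 C; CellTiter-Glo luminescence served as the cytotoxicity measure.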

Assay [9] in a line: p53 small molecule agonists, cell-based qHTS assay with rat liver microsomes: qHTS cell viability counter screen (AID 1963580). Further: nearly all actives have a fitted effect of over 45% in size. Summed up: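 HCT-116 p53RE-bla, 4,000 cells/well, 5 h pre-incubation; cpd + rat liver microsomes 0.5 mg/mL + NADPH 0.5 mg/mL (final); 16 h, 37 C; CellTiter-Glo, 30 min RT; luminescence.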
Assay [10] in a line: p53 small molecule agonists, cell-based qHTS assay: qHTS cell viability counter screen (AID 1963581). Further: nearly all actives have a fitted effect of over 45% in size. Summed up:
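Cells: HCT-116 with p53 response element-driven beta-lactamase. Treatment: 16 h, 37 C, compounds in DMSO. Read: CellTiter-Glo luminescence after 30 min RT.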

For assay [11], the target named is 5-hydroxytryptamine receptor 2A (Homo sapiens) (UniProt P28223). Kind of assay: 5-hydroxytryptamine receptor 2A (HTR2A) small molecule agonists, cell-based qHTS assay (AID 1963587). Further: nearly all actives have a fitted effect of over 30% in size. The method in brief: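 Kinetic calcium-flux fluorescence (2 min, 1 sec intervals) after compound addition in agonist mode. HTR2A-CHO cells were cultured 18 h, then dye-loaded 1 h at 37 C.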

In assay [12] the target is Muscarinic acetylcholine receptor M1 (Homo sapiens) (UniProt P11229). Kind of assay: Cholinergic receptor muscarinic 1 (CHRM1) small molecule antagonists, cell-based qHTS assay (AID 1963588). Further: nearly all actives have a fitted effect of over 40% in size. The method in brief: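 CHRM1-CHO calcium-flux assay, antagonist mode. Cells were seeded 18 h, dye-loaded 1 h at 37 C and given compound for 5 min at RT, then acetylcholine was added at 50nM. FDSS fluorescence was read 3 min; 15 concentrations, three runs.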

Assay [13] shares this target. Kind of assay: Cholinergic receptor muscarinic 1 (CHRM1) small molecule agonists, cell-based qHTS assay (AID 1963589). Further: nearly all actives have a fitted effect of over 35% in size. Summed up:
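Agonist-mode qHTS in CHO cells stably carrying human muscarinic M1. Intracellular calcium is tracked by fluorescence every second after compound transfer; each compound runs at 15 concentrations in three independent runs.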

Assay [14] can be described thus: cAMP Responsive Elements (CRE) small molecule agonists, cell-based qHTS assay (AID 1963590). The method in brief: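 Agonist mode qHTS in CRE-bla HEK 293T cells: compounds dosed from DMSO for 3 h at 37 C/5% CO2, followed by LiveBLAzer B/G FRET substrate for 2 h at room temperature.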
Assay [15] in a line: cAMP Responsive Elements (CRE) small molecule antagonists, cell-based qHTS assay (AID 1963591; active means well fitted inhibition curve with a large enough effect in the signal ratio in the repeat runs, not every such curve was filed as active; the % refers to the signal ratio). The method in brief: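 Antagonist mode: test compounds are co-incubated with the adenylyl cyclase activator NKH477 (0.25 uM final) on CRE-bla HEK293T cells for 3 h at 37 °C, followed by LiveBLAzer substrate loading.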
The target of assay [16] is Beta-2 adrenergic receptor (Homo sapiens) (UniProt P07550). Kind of assay: Adrenergic beta2 receptor (ADRB2) small molecule antagonists, cell-based qHTS assay (AID 1963592). Further: series mostly up to about 92 µM; nearly all actives have a fitted effect of over 50% in size. Summed up:
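Cells (CHO, stable ADRB2 overexpression) incubated 18-20hr at 37C; compounds added from DMSO; agonist mix (1nM isoproterenol, 100uM IBMX, 25uM Ro-20-1724) added; 0.5hr RT; d2-cAMP and anti-cAMP-cryptate added; 1hr RT; 665/615 nm read.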

Assay [17] has as its target D(2) dopamine receptor (Homo sapiens) (UniProt P14416). The assay is described as follows: Dopamine D2 receptor (DRD2) small molecule agonists, cell-based qHTS assay (AID 1963594). Further: nearly all actives have a fitted effect of over 35% in size. The method in brief: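 cAMP accumulation in DRD2-HEK293 cells measured by HTRF after 1 h detection; compounds added 10 min before NKH477 (200nM […]) forskolin-analogue stimulation, 30 min at room temperature, with Ro20-1724 present at 0.1 mM final.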

The target is the same in assay [18]. Kind of assay: Dopamine D2 receptor (DRD2) small molecule antagonists, cell-based qHTS assay (AID 1963595; active means well fitted inhibition curve with a large enough effect in the signal ratio in the repeat runs, with a control signal flat; the % refers to the signal ratio). Summed up: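 Human DRD2 antagonist qHTS measuring cAMP by HTRF. The cells are exposed to compound for 10 min, then to NKH477 (200 nM) and quinpirole (12 nM) for 30 min at RT, with Ro20-1724 (0.1 mM) present throughout.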
The target of assay [19] is Beta-2 adrenergic receptor (Homo sapiens) (UniProt P07550). Kind of assay: Adrenergic beta2 receptor (ADRB2) small molecule agonists, cell-based qHTS assay (AID 1963593).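 Further: CHO cells stably overexpressing human ADRB2.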 Summed up: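 CHO cells stably over-expressing ADRB2 were plated overnight at 37C, then dosed with compounds plus a stimulation mix containing 100uM IBMX and 25uM Ro-20-1724 for 0.5hr at room temperature. cAMP was measured by HTRF competition, 1hr.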

Results filed as inconclusive are left out. Activity calls are given as the source filed them. Unless noted, the call rests on the fitted dose curve.

The values that follow come from PubChem BioAssay (Tox21).

Gonadotropin-releasing hormone receptor (Homo sapiens), sequence (P30968 whole entry, looked up): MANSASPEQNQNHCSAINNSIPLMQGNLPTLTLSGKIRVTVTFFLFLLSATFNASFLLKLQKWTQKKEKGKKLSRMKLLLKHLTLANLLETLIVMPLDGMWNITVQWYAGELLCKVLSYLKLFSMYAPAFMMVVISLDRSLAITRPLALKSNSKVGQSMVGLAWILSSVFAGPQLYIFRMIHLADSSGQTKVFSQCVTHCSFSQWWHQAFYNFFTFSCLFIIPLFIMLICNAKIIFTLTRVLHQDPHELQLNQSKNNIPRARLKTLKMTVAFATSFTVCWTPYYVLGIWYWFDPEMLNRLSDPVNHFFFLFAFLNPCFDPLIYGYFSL
Beta-2 adrenergic receptor (Homo sapiens), sequence (P07550 whole entry, looked up): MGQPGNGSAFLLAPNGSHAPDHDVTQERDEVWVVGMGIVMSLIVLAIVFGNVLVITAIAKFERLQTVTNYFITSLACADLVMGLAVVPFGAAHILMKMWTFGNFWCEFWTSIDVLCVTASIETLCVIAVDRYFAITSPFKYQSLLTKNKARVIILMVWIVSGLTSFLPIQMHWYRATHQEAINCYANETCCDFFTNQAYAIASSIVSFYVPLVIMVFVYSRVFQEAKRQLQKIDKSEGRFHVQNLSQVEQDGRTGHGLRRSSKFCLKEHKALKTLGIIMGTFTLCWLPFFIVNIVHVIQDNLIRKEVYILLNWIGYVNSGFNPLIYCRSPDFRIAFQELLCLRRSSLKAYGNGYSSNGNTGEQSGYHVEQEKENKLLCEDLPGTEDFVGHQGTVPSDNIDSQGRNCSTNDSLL
5-hydroxytryptamine receptor 2A (Homo sapiens), sequence (P28223 whole entry, looked up): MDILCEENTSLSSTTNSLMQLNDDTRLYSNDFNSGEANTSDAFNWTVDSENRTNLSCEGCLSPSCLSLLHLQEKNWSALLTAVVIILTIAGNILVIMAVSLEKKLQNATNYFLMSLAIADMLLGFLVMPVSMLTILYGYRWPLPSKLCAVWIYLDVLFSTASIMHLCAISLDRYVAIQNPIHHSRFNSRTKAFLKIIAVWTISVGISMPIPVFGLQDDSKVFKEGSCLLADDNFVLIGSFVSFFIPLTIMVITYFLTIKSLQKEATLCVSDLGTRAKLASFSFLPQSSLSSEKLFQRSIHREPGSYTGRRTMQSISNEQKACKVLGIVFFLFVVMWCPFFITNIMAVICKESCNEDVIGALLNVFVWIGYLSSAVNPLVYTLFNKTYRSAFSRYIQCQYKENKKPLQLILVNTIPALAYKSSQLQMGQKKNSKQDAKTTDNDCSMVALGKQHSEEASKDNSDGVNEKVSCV
D(2) dopamine receptor (Homo sapiens), sequence (P14416 whole entry, looked up): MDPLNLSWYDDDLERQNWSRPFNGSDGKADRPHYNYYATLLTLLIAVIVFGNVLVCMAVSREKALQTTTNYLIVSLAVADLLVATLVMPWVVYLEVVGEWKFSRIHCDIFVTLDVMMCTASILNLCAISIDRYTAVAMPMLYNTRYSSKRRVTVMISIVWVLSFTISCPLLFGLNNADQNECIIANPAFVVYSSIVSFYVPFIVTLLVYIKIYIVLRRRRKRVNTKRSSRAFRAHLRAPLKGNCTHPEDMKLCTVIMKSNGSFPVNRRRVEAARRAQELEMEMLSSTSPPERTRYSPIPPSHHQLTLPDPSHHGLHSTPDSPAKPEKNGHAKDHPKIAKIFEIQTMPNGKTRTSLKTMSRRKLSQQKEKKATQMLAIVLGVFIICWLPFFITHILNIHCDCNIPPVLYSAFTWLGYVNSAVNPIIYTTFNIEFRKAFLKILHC
Muscarinic acetylcholine receptor M1 (Homo sapiens), sequence (P11229 whole entry, looked up): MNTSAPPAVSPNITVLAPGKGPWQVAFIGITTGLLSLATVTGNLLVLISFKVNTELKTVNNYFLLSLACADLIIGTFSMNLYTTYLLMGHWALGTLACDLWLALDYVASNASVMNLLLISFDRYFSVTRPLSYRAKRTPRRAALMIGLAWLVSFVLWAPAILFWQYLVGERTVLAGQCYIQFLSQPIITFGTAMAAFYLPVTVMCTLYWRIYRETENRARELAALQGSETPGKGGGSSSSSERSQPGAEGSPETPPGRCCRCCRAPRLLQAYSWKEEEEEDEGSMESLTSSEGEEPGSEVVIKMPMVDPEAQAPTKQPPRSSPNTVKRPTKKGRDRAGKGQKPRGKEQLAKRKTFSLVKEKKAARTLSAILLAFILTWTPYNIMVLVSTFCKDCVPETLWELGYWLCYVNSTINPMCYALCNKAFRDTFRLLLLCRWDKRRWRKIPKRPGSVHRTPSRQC
KiSS-1 receptor (Homo sapiens), sequence (Q969F8 whole entry, looked up): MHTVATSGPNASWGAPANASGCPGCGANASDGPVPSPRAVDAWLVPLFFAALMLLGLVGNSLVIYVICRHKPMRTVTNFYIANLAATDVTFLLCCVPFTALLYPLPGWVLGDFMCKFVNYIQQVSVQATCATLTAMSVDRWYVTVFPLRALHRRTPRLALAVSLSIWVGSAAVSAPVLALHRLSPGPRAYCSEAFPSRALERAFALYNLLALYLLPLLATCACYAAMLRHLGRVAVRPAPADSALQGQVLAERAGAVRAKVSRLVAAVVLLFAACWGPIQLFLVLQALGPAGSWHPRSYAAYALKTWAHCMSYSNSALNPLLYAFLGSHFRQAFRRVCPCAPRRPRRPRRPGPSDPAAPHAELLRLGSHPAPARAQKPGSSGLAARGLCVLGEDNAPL

Take `CCCCC`: the Potency entry in [1], in [2], in [6], in assay [7], in assay [8] and in assay [9] was “inactive” each time. In addition, the Potency result in assay [10], in [11], in assay [12], in assay [13], in assay [14] and in [15] was “inactive” each time. Further, the Potency entry in assay [16], in assay [17] and in assay [18] was “inactive” in each case. Further, in assay [3], the Potency was 38.3 µM (active). For the same molecule, the result in assay [4] and in assay [5] was inactive.
Take `O=c1[nH]cnc2ccccc12`: the Potency result in assay [1], in [3], in assay [6], in assay [7], in assay [8] and in [9] was “inactive” throughout. In addition, the Potency entry in assay [10], in assay [11], in assay [12], in assay [13], in [14] and in assay [16] was “inactive” each time. Besides, the Potency entry in assay [19], in [17] and in assay [18] was “inactive” each time. Besides, the Potency in assay [2] is 0.0631 µM (active). Also, the result in assay [4] and in [5] was inactive.
In the case of `CC(C)C(=O)OCc1ccccc1`, the Potency entry in [1], in assay [2], in assay [3], in assay [6], in [7] and in [8] was “inactive” each time. In addition, the Potency entry in assay [9], in assay [10], in [11], in assay [12], in [13] and in assay [14] was “inactive” in each case. In addition, the Potency result in [15], in [16], in [17] and in assay [18] was “inactive” in each case. For the same molecule, the outcome in assay [4] and in [5] was inactive.
Regarding `Cc1cccc2nccnc12`, the Potency entry in assay [1], in assay [2], in assay [3], in [6], in assay [7] and in assay [8] was “inactive” each time. For the same molecule, the Potency result in assay [9], in assay [10], in assay [11], in assay [12], in [13] and in [14] was “inactive” throughout. Further, the Potency entry in assay [15], in assay [16], in [17] and in [18] was “inactive” each time. For the same molecule, the result in assay [4] and in assay [5] was inactive.
As to `CCCCc1ccc(N)cc1`, the Potency entry in assay [1], in assay [2], in assay [3], in assay [6], in [7] and in [8] was “inactive” throughout. In addition, the Potency entry in assay [9], in [10], in assay [11], in [12], in assay [13] and in assay [14] was “inactive” each time. Besides, the Potency entry in [15], in [16], in [17] and in [18] was “inactive” each time. Further, the result in [4] and in assay [5] was inactive.
`CCOC(=O)c1ccc(NC(=O)CN2CCCCC2)cc1`: the Potency result in [1], in assay [2], in [3], in assay [6], in assay [7] and in assay [8] was “inactive” each time. For the same molecule, the Potency result in assay [9], in assay [10], in assay [11], in assay [12], in [13] and in [14] was “inactive” in each case. The Potency entry in assay [15], in assay [16], in [19], in [17] and in [18] was “inactive” throughout. Besides, the outcome in assay [4] and in assay [5] was inactive.
For `CC1=CC[C@H](C(C)C)C=C1`, the Potency result in [1], in [2], in assay [3], in assay [6], in assay [7] and in assay [8] was “inactive” throughout. Moreover, the Potency entry in assay [9], in [10], in [11], in [12], in assay [13] and in assay [14] was “inactive” throughout. The Potency entry in assay [16], in assay [19], in [17] and in [18] was “inactive” in each case. The outcome in assay [4] and in assay [5] was inactive.
As for `Nc1ccc2cc(S(=O)(=O)O)ccc2c1`, the Potency result in assay [1], in [2], in assay [3], in assay [6], in [7] and in [8] was “inactive” throughout. The Potency result in assay [9], in assay [10], in assay [11], in [12], in assay [13] and in assay [14] was “inactive” each time. Further, the Potency entry in [15], in assay [16] and in [17] was “inactive” throughout. In addition, the outcome in assay [4] and in assay [5] was inactive.
